From PubChem BioAssay
A selection: hits, their analogues and other compounds. The true share with any hit is near 19%.
DT40 TDP1 CPT: DT40-hTDP1 cell growth loss with CPT. AID 686979. Potency, µM (top dose mostly 46.2 µM), without a hit: at the highest dose activity change, negative = growth inhibition, actives largely listed as inhibitors. chicken DT40 Tdp1-/-;hTDP1 cells + 20 nM CPT, ATP luminescence, 48 h. 420,000 compounds, 12% hits; note: nearly all actives have a fitted effect of over 55% in size
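Chicken DT40 Tdp1-/- cells complemented with human TDP1, 400 cells/well, exposed to compounds plus 20 nM camptothecin for at least 48 h at 37 C; viability read as ATP content by CellTiter-Glo luminescence.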
HT1080-NT tox: kills 2HG-producing HT-1080-NT fibrosarcoma cells; HT-1080-NT fibrosarcoma viability, CellTiter-Glo ATP luminescence, 48 h; Potency, µM (top dose mostly 46.1 µM), for the others: top-dose activity, negative = less viability, actives largely listed as cytotoxic; 360,000 compounds, 1.6% hits; AID 686970;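 note: NT is the 2HG producing partner of a matched IDH1 knockdown line; 0% = DMSO-treated cells and -100% = media-only wells without cells; nearly all actives have a fitted effect of over 55% in size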
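Toxicity toward the 2HG-producing NT line was scored as %Activity, normalised to DMSO and no-cell wells, from CellTiter-Glo luminescence after 48 hours' treatment.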
HT1080 IDH1KD tx: kills HT-1080 cells with IDH1 knockdown. Potency, µM (series often up to 46.1 µM), without a hit: at the highest dose activity, negative = toxicity, hits mostly cytotoxic. HT-1080 IDH1 knockdown viability, ATP luminescence, 48 h. 360,000 compounds, 2% hits;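 note: 0% = DMSO wells and -100% = cell-free medium wells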
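HT-1080-IDH1KD cells (IDH1 knocked down), 750/well in RPMI with 5% FBS, treated with compound 48 h at 37 degrees C. Viability by CellTiter-Glo luminescence, normalised to DMSO and no-cell wells; concentration-response curves classed.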
DT40 TDP1 no CPT: qHTS for Inhibitors of human tyrosyl-DNA phosphodiesterase 1 (TDP1): qHTS in cells in absence of CPT | DT40 Tdp1-/- hTDP1 cells, no CPT, ATP luminescence, 48 h | Potency, µM (highest dose often 46.2 µM), inactives show top-dose activity change, negative = growth inhibition, actives largely listed as inhibitors | 420,000 compounds, 15% hits | AID 686978, 2013; note: nearly all actives have a fitted effect of over 55% in size
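Stably hTDP1-transfected Tdp1-null chicken DT40 cells were treated with library compounds minus camptothecin and grown for at least 48 hr at 37 °C, after which cellular ATP was quantified by luminescence.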
KB-3-1 tox: kills parental KB-3-1 adenocarcinoma cells | KB-3-1 viability, CellTiter-Glo ATP luminescence, 72 h | Potency, µM (top dose mostly 46.1 µM), usual class: cytotoxic | 400,000 compounds, 1.4% hits | AID 1347075; note: nearly all actives have a fitted effect of over 60% in size
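Multi-concentration cytotoxicity screen in KB-3-1 cells grown in DMEM lacking phenol red with 10% FBS. After 72 h at 37 °C with compound, ATP-dependent luminescence was recorded.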
KB-V1 MDR tox: KB-V1 MDR subline cytotoxicity. KB-V1 MDR cells viability, CellTiter-Glo, 72 h. Potency, µM (highest dose often 46.1 µM), actives largely listed as cytotoxic. 400,000 compounds, 3.4% hits. AID 1347076; note: nearly all actives have a fitted effect of over 60% in size
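KB-V1 MDR subline cells in DMEM (phenol-red free, 10% FBS) exposed to compounds in qHTS concentration series for 72 h at 37 degrees C. Viability read by CellTiter-Glo luminescence; concentration-effect curves fitted after normalization and correction.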
* marks the source's active call; other numbers are inactive results; i = inactive; ? = inconclusive; . = not tested or not shown; ! = not confirmed by another sample; [ ] = dose if it differs, or a comment. Calls come from the whole dose curve; as a rule, active = well fitted curve in the direction sought with a large enough effect; inconclusive = small, poorly fitted or top-dose-only effect, or another doubt; inactive = no such curve, though single readings can be large; an effect the other way counts as inactive or inconclusive. Unless noted, % is set by controls: 0 for no effect and ±100 for the full control effect; potency is the fitted concentration of half-maximal effect.

SMILES	DT40 TDP1 CPT	HT1080-NT tox	HT1080 IDH1KD tx	DT40 TDP1 no CPT	KB-3-1 tox	KB-V1 MDR tox
Cc1ccc(C)c(CN2C(=O)C(=O)c3ccccc32)c1	1.2µM*	.	.	0.92µM*	i	?
CCCCN(CC)CCCNC(=O)c1cn(CC)c2ccc(S(=O)(=O)N3CCc4ccccc4C3)cc2c1=O	16µM*	0%	-14%	18µM*	?	i
Cc1ccc(-n2nc(C(=O)N3CCN(c4cccc(C(F)(F)F)c4)CC3)c(=O)n(C)c2=O)cc1	?	.	.	18µM*	i	i
Cc1ccc(Cl)cc1-c1cc(C(=O)NCC2CCCCC2)[nH]n1	?	?	?	18µM*	i	i
NCCNCCN	17%	.	.	3%	.	.
CCCc1nnc(NC(=O)CCC(=O)N2CCN(Cc3ccc(Cl)cc3)CC2)s1	16µM*	13%	6%	?	i	?
Cc1ccc(N)cc1O	7.7µM*!	3%	-28%	6.9µM*!	?	i
Cc1nnsc1C(=O)NC1CCCc2c1cnn2-c1cc(F)cc(F)c1 (centres undefined)	-2%	2%	0%	-15%	i	i
Cc1cc(SCC(=O)N2CCC(c3noc4ccc(F)cc34)CC2)nc2ccccc12	23µM*	0%[9.24 µM]	1%	?	i	?
Cc1cc(C=Nc2ccc(/C=C/c3ccnc4ccccc34)cc2)ccc1N(C)C	16µM*	.	.	18µM*	i	i
CCOC(=O)c1ccccc1NC(=O)CSc1nc(=O)[nH]c2c1CCC2	0%	.	.	-10%	.	.
O=C(Nc1cc(Cl)cc(Cl)c1)Nc1cnccn1	?	-3%	-5%	16µM*	i	i
Cc1nc(C)c(-c2csc(Nc3cccc(O)c3)n2)s1	?	?	?	23µM*	i	?
C[N+]1(CC(=O)c2ccc(O)c(O)c2)CCOCC1	?	.	.	-17%	i	i
Cc1ccc(NC(=O)Cn2c(=O)n(CCc3ccccc3)c(=O)c3sc4ccccc4c32)cc1C	-2%	.	.	-7%	i	?
O=C(NCc1ccccc1Cl)C(=O)NCC(c1ccc2c(c1)OCO2)N1CCOCC1 (centres undefined)	?	.	.	?	i	i
CCn1cc(C(=O)N(C)Cc2ccccc2)c(=O)c2cc(S(=O)(=O)N3CCc4ccccc4C3)ccc21	?	.	.	?	i	i
O=C(COc1ccc(Cl)cc1)NCC(c1cccs1)S(=O)(=O)c1ccc(F)cc1 (centres undefined)	?	.	.	?	i	i
C[C@@H]1CCCCO[C@@H](CN(C)CC2CC2)[C@@H](C)CN([C@H](C)CO)C(=O)c2cc(N(C)C)ccc2O1	22%	4%	-12%	10%	i	i
Clc1ccc(CN(CCCNc2ncnc(NCCCc3cnc[nH]3)n2)c2ccc(Br)cn2)cc1Cl	.	.	.	.	?	i
CCC1(C2CCN(C(=O)c3ccc4ccccc4c3)CC2)NC(=O)N(CCc2scnc2C)C1=O (centres undefined)	-4%[9.04 µM]	.	.	-20%	.	.
Cc1cccc(OCCOCCn2c(-c3ccc(Cl)cc3)nc3ccccc3c2=O)c1C	-26%	.	.	?	i	i
Cc1ccc([C@H]2C[C@@H](O)[C@H](n3cc(-c4ccc(F)cc4)nn3)CN2Cc2cccs2)cc1	?	-8%	11%	?	i	i
CCc1nc2ccc(C(=O)N3CCN(S(=O)(=O)CC)CC3)cn2c1N(C)Cc1cccs1	?	11%	0%	?	i	i
C/C=C(\C)C(=O)OC(C)(C)[C@H]1Cc2cc3ccc(=O)oc3cc2O1	23µM*	-5%	-3%	?	i	?
SMILES	DT40 TDP1 CPT	HT1080-NT tox	HT1080 IDH1KD tx	DT40 TDP1 no CPT	KB-3-1 tox	KB-V1 MDR tox
Cc1ccc(S(=O)(=O)NC(=O)NC2CCCCCCC2)cc1	13%	.	.	5%	.	.
CCc1ccccc1NC(=O)c1cc2nc(-c3ccc(OC)c(OC)c3)cc(C(F)(F)F)n2n1	.	.	.	.	i	i
CCn1c(SCC(=O)NCc2ccc3c(c2)OCO3)nnc1-c1ccco1	8%	-1%	12%	-6%	i	i
COc1cc2nc(N3CCN(c4cc(C)ccc4C)CC3)nc(N)c2cc1OC	8.2µM*	2.6µM*	2.6µM*	7.3µM*	?	?
O=C(Cn1c(-c2cccs2)cc2cc(Cl)ccc21)N1CCN(c2ccccc2)CC1	?	.	.	-28%	i	i
Oc1ccc(C=NN=C2c3ccccc3-c3ccccc32)c(O)c1	?	0%	-1%	15µM*	?	?
Cc1c(NC(=O)c2ccc(Cl)cc2)cc(C(C)C)c(O)c1S(=O)(=O)c1ccccc1	?	.	.	?	i	i
COc1ccc(OC)c(S(=O)(=O)NCCc2csc3nc(-c4ccccc4)nn23)c1	-27%	.	.	?	.	.
CCCCCC(=O)NNC(=S)NC(C)=O	?	22%	?	18µM*	i	?
CCOC(=O)c1c(-c2ccccc2)nc2cc(C)ccn12	?	-23%	?	?	i	15µM*
Cc1ccccc1Cn1c(=N)n(CC(O)c2ccco2)c2ccccc21 (centres undefined)	18µM*	?	?	15µM*	i	?
COc1cccc(Nc2nc(C(N)CCc3ccccc3)cs2)n1 (centres undefined)	18µM*	?	?	?	?	?
CCOc1ccc(NC(=S)N(CCCN2CCCC2)Cc2cccn2Cc2ccc(Cl)cc2)cc1	15µM*	?	-16%	?	i	i
CCc1c(C)sc2c1CCN(C(=O)Nc1ccccc1Cl)C2c1ccc(OC)cc1 (centres undefined)	?	.	.	15µM*	i	i
